Compound activity as filed in PubChem BioAssay.
Pf Dd2 growth: Plasmodium falciparum Dd2 growth inhibition; P. falciparum Dd2 growth, SYBR Green, 72 h; Potency, µM (doses to about 28.9 µM), inactives show at the top dose activity, negative = inhibition, most hits filed as inhibitors; 4.3% of 120,000 active; AID 1347417; active = well fitted inhibition curve with a large enough effect;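 note: plate controls were DMSO vehicle for no effect and reference drug for full effect; nearly all actives have a fitted effect of over 65% in size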
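Infected erythrocytes (Dd2, 0.3% parasitemia, 2.5% hematocrit final) are added to compound in RPMI-1640/Albumax II medium, grown 72 h at 37C in low oxygen, then lysed with saponin/Triton-X containing SYBR Green and read by fluorescence.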
* = called active by the depositor; i = inactive; [ ] = remark or other dose. The sample as a whole holds a higher share of hits than the screen did. Potency is the fitted concentration of half-maximal effect.

SMILES | Pf Dd2 growth
CCC1(N2CCN(C(=O)C3COc4ccccc4O3)CC2)CCN(C(=O)NC)C1 (configuration not stated) | -4%
CCS(=O)(=O)Nc1ccc(C2(C(=O)NCc3ccc(F)cc3F)CCCCC2)cc1 | i
CCOC(=O)C1CCN(C(=O)C2CCc3nc(N4CCN(C(C)=O)CC4)sc3C2)CC1 (configuration not stated) | i
Cc1ccccc1-c1nc2cnccn2c1NCCC(=O)N1CCCCC1 | i
OCc1cccc(-c2ccc3ncc(Nc4ccnc(N5CCOCC5)c4)n3n2)c1 | i
COc1ccc(Br)c2c1-c1nc(NC(=O)c3ccc(F)cc3)sc1C2 | 2.8µM*
COc1ccc(C2Cn3nnc(-c4noc(-c5ccc(C)cc5)n4)c3CO2)cc1 (configuration not stated) | -12%
CN(C)c1nc2c(c(=O)[nH]1)CCN(Cc1ccccc1Br)CC2 | 1.1µM*
Cc1cc(NC(=O)N2C[C@@H](F)C[C@H]2C(=O)N2CCCCC2)ccc1Br | i
COc1ccc(-c2nc(C)nc3c2CN(C(=O)c2ccc(C(F)(F)F)cc2)CC3)cc1 | i
Cc1cccc(N2Cc3c(NCc4ccc5c(c4)OCO5)ncnc3N(C)CC2=O)c1 | -28%
COC(=O)N1CCc2nc(-c3ccc(OC)cc3)nc(-c3ccccc3)c2C1 | i
COC[C@]1(O)CCN(C(=O)c2ccc3c(c2)CCC3)CC1(C)C | -9%
COc1ccc(-c2ccc3c(c2)C(=O)N2CC[C@H](NS(=O)(=O)c4cccs4)[C@H]2C(=O)N3)cc1 | 11µM*
COc1ccc(CN2C[C@H]3CN(Cc4ccc5c(c4)OCCO5)CCN3C2=O)cc1 | 11µM*
CSc1ccc(NC(=O)N2CCc3nc4cc(-c5ccccc5)[nH]n4c(=O)c3C2)cc1 | i[5.79 µM]
Cn1cnc(S(=O)(=O)N2CCCC(Cn3c(C4CC4)nc4cccnc43)C2)c1 (configuration not stated) | 8%
CC1=NS(=O)(=O)N(C)C=C1C(=O)OCc1nc(-c2ccc(Cl)cc2)no1 | 12%
CCOc1ccc(C(=O)Nc2ccc3c(c2)CCCN3S(=O)(=O)c2ccc(C)cc2)cc1 | -26%
C[S+](=O)([O-])c1ccc(-c2nc(C(=O)NCc3ccc(F)cc3)n3ccncc23)cc1 | 11µM*
CCOc1ccc(C2=NC(c3cccs3)=Nc3ccc(CC)cc3N2)cc1OCC | 8.9µM*
Cc1cc(C)n(-c2nc3ccccc3nc2Nc2ccc(Cl)cc2Cl)n1 | 43%
Cc1ccc(F)cc1S(=O)(=O)N1CCn2c(n[nH]c2=O)C1 | 1%
Cn1c(=O)c2c(nc(SCC(=O)Nc3ccc(OC(F)(F)F)cc3)n2Cc2cccc(C(F)(F)F)c2)n(C)c1=O | 11µM*
COc1ccc(S(=O)(=O)N2CCC3(CC2)CC(OCC2CC2)CCO3)cc1 (configuration not stated) | 3.5µM*
SMILES | Pf Dd2 growth
CN(CC1CCOCC1)C(=O)Nc1ccc2c(c1)OCCO2 | -17%
Cn1nccc1CN1CCC2(CC1)Cc1ccccc1NC2=O | -24%[44.1 µM]
CC1CCN(C(=O)Cn2c(-c3cccs3)cc3cc(Cl)ccc32)CC1 | -8%
N#Cc1cccc(CN2CCCCCNC(=O)[C@@H]3CCC[C@@H]32)c1 | -9%
CCc1noc(-c2ccn3c(CNC(=O)c4cc(F)cc(F)c4)nnc3c2)n1 | -23%
COC(=O)c1sc(-c2ccccc2)cc1NC(=O)c1cccc(Cl)c1 | 451%[5.79 µM]
COc1ccc(C(=O)NCCn2ccn3nc(-c4ccc(C)cc4C)cc3c2=O)cc1F | -16%
Cc1cc(CN(C)C(=O)C2CCCN(C3CCN(Cc4ccncc4)CC3)C2)n[nH]1 (configuration not stated) | -8%
COc1cc(NC(=O)N2C[C@@H](F)C[C@H]2C(=O)N2CCc3ccccc3C2)cc(OC)c1 | -13%
CCc1ccccc1Nc1nn2c(=O)c3ccc(C(=O)NCc4ccccc4Cl)cc3nc2s1 | 11µM*
CCN1c2cc(C(=O)Nc3ccc(C)cc3)ccc2C(=O)N2CCCCCC21 (configuration not stated) | i
COc1ccc(CN2C[C@H]3CN(Cc4ncc[nH]4)CCN3C2=O)cc1 | -15%[44.1 µM]
CN(Cc1cccnc1)C1CN(C(=O)c2ccc3ccccc3n2)C1 | 0%
Cc1noc(C)c1[S+](=O)([O-])N1CC2(C1)C(=O)Nc1ccccc12 | 3%
Cc1ccc2nc(-c3cccc(Cl)c3)c(Nc3ccc4c(c3)OCO4)n2c1 | -7%
COCCN1C(=O)CS(=O)(=O)C12CCN(C(=O)c1ccccc1F)CC2 | 7%
COc1ccc(Cl)cc1NC(=O)Cn1nc(C(F)(F)F)c2c1CCCC2 | 6%
CC1=C[C@@H](CNC(=O)CC2(CC(=O)O)CCCC2)[C@H](C(C)C)C[C@H]1Cc1nc2ccccc2n1C | i
COc1ccc(Cl)cc1NC(=O)C[C@H]1NC(=O)c2ccccc2NC1=O | -23%
CS(=O)(=O)N1CCC2(CC1)NCCc1c2[nH]c2ccccc12 | i
COCCNc1ncnc2c1CN(C1CNC1)C(=O)CN2C | 7%
Cc1ccc(Cl)cc1NC(=O)c1oc2ccc(S(=O)(=O)N3CCCCCC3)cc2c1C | 5%
